Assay: blood-stage malaria parasite viability loss – strain 3D7, DAPI fluorescence, 100 nL, primary screen (AID 1184);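 also: parasites grown inside human red blood cells in medium with human serum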
Settings: P. falciparum 3D7 growth, 3 d, higher = more signal

Compound | z-score
COCC(=C=CC[C@H](O)c1ccc(OCCO)cc1)C[C@H](O)COCc1ccccc1 | -2.74
O=C1NC(=O)C2C1C=CC(C(O)c1cc(C(F)(F)F)cc(C(F)(F)F)c1)N2Nc1ccc(Cl)cc1Cl (centres undefined) | 0.0295
COC(=O)[C@H](Cc1ccccc1)N1CC(/C=C/C2CC2)=C[C@@H]1[C@@H](O)Cc1ccccc1 | -0.547
NC(=O)NCC#Cc1ccc2c(c1)[C@]1(C(=O)N2)[C@H](C(=O)Nc2nc3ccccc3s2)[C@H]2C(=O)O[C@H](c3ccccc3)[C@H](c3ccccc3)N2[C@@H]1c1ccc(O)cc1 | -0.905
O=C1O[C@@H](c2ccccc2)[C@@H](c2ccccc2)N2[C@@H](c3ccc(O)cc3)[C@]3(C(=O)Nc4ccc(C#CC5=CCCCC5)cc43)[C@@H](C(=O)N3CCN(c4ncccn4)CC3)[C@H]12 | -1.97
CC(=O)NCCCC[C@@H]1NC(=O)[C@@H]2C[C@H](C(=O)O)[C@H](c3ccc(O)cc3)N2C1=O | 0.174
COc1cc(CO)cc(I)c1O[C@H]1C=C(C(=O)NCCO)C[C@@H](NCc2ccccc2F)[C@@H]1O | -2.98
O=C1NCC(=O)N2[C@@H]1C[C@@H](C(=O)O)[C@H]2c1ccc(O)cc1 | 0.489
COC(=O)[C@@]1(Cc2ccc(F)cc2)[C@H]2c3cc(C(=O)N4CCCC4)n(CCF)c3C[C@H]2CN1C(=O)c1ccccc1 | -0.815
C[C@]1(C(=O)O)c2ccccc2C(=O)N(Cc2ccccc2)[C@H]1c1ccc(CO)cc1 | -0.393
CCOC(=O)C[C@H]1[C@H](OC(=O)c2ccc(-c3ccccc3)cc2)[C@@H](NC(=O)C2CCCCC2)c2cc(OCCCO)ccc2N1C(=O)c1ccccc1 | -0.723
O=C1O[C@@H](c2ccccc2)[C@@H](c2ccccc2)N2[C@@H](c3ccccc3OCCO)[C@]3(C(=O)Nc4ccccc43)[C@@H](C(=O)NC[C@H](O)c3ccccc3)[C@H]12 | -0.692
C=CC1c2cc(O)c(OC)cc2CCN1Cc1sc2ccccc2c1Cl (centres undefined) | -0.614
CC(C)CN1C(=O)[C@@]2(c3ccc([N+](=O)[O-])cc3)CC(=O)N(CC34CC5CC(CC(C5)C3)C4)[C@@H]2c2ccc(CO)cc21 | -1.14
COCCOC(=O)N1C(=O)[C@@]2(c3cc(C#Cc4ccc(OC)cc4)ccc31)[C@H](C(=O)N1CCN(c3ncccn3)CC1)[C@H]1C(=O)O[C@H](c3ccccc3)[C@H](c3ccccc3)N1[C@@H]2c1ccccc1OCCO | -1.51
CCOC(=O)C[C@H]1[C@H](OC(=O)Cc2ccc3c(c2)OCO3)[C@@H](NC(=O)Cc2ccc(OC)cc2)c2cc(OCCCO)ccc2N1C(=O)c1ccccc1 | -0.382
[N-]=[N+]=Nc1ccccc1C[C@]1(C(=O)NCc2ccccc2)N=C(c2ccc(OCCCO)cc2)O[C@H]1c1ccccc1 | -2.07
COC(=O)Cn1c(C(=O)N2CCCC2)cc2c1C[C@H]1CN(C(=O)c3ccccc3)[C@@](Cc3ccc(F)cc3)(C(=O)OC)[C@@H]21 | 0.554
COc1ccc(NN2C(C(O)c3ccco3)C=CC3C(=O)N(C4CCCCC4)C(=O)C32)cc1 (centres undefined) | -0.244
CCCCN1CC=CC23O[C@@H]4C=CCOC(=O)[C@@H]4[C@H]2C(=O)N(C(C)CO)[C@@H]3C1=O (some centres undefined) | 1
COc1ccc(NC(=O)O[C@H]2[C@H](OC(=O)Nc3ccc4c(c3)OCO4)[C@@H](OC(=O)Nc3ccc4c(c3)OCO4)[C@@H](OC)O[C@@H]2CO)cc1 | -2.04
C=CCN1C(=O)[C@]2(CC=C)N=C(c3ccc(OCCCO)cc3)O[C@@H]2c2ccccc21 | -1.96
CC1CC/C=C\[C@H]2OC34C=CCN(C(C)C)C(=O)[C@H]3N(CCCCCO)C(=O)[C@@H]4C2C(=O)O1 (some centres undefined) | 1.17
COC(=O)[C@@]1(Cc2ccccc2)[C@H]2c3cc(C(=O)N4CCCC4)n(Cc4ccsc4Br)c3C[C@H]2CN1C(=O)c1ccccc1 | -1.16
NCCCCCNC(=O)[C@@H]1C[C@@H]2C(=O)N[C@@H](CCCCN)C(=O)N2[C@@H]1c1cccc(OCCO)c1 | -0.119
CCOC(=O)C1=CC[C@@H](c2ccc([N+](=O)[O-])cc2)N(S(=O)(=O)c2ccc(C)cc2)[C@H]1c1ccccc1 | -1.41
CC(C)c1ccc(NN2C(C(O)c3ccco3)C=CC3C(=O)N(c4ccccc4)C(=O)C32)cc1 (centres undefined) | -0.107
COC1(C)CN(Cc2ccccc2Br)[C@H](/C=C/c2ccccc2)[C@H](Cc2ccccc2)O1 (some centres undefined) | 0.502
CC=CC(O)C1C=CC2C(=O)N(C)C(=O)C2N1N1CCCCC1 (centres undefined) | 0.884

— PubChem BioAssay
